# AmpC no deterg: inhibitors of E. coli AmpC beta-lactamase without detergent. P00811. AmpC nitrocefin hydrolysis, absorbance 480 nm, 0.0001% Triton. AID 485341. 0.52% of 330,000 active. Potency, µM (series often up to 57.1 µM), inactives show at the top dose activity change, negative = inhibition, hits mostly inhibitors;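 also: plate controls were no compound for no effect and no enzyme for full effect; nearly all actives have a fitted effect of over 20% in size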
# Target sequence (P00811 whole entry, looked up): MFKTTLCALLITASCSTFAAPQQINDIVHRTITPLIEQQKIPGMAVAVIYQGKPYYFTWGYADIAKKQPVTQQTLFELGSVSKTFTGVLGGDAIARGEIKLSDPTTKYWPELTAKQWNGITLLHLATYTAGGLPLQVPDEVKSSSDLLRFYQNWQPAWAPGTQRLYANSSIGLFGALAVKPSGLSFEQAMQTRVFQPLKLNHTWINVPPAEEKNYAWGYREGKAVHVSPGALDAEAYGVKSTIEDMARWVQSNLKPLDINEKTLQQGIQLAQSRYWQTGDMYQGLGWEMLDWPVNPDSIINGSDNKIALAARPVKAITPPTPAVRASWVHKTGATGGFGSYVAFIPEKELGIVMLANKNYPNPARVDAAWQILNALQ
#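 20 mM phosphate pH 7.0 + 0.01% (detergent screen) or 0.0001% Triton X-100; 5.3 nM AmpC reagent; cpd preinc 15 min RT; nitrocefin (800 uM stock) to start; A480 q20 s × 4 min; Activity was normalised to no-enzyme and no-compound control wells.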
# AMA1-RON2 inh: inhibitors of Plasmodium falciparum AMA1-RON2 interaction; AlphaScreen AMA1-biotinylated RON2 peptide binding; Potency, µM (titrated, usually from 58.2 µM), without a hit: at the top dose activity change, negative = inhibition, most hits filed as inhibitors; 0.2% of 360,000 active;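 also: 0% = vehicle wells and -100% = peptide control; nearly all actives have a fitted effect of over 45% in size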
#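 AMA1 (3D7) with his tag at 25 nM final met compounds first, then biotinylated RON2 peptide at 25 nM; detection used donor plus acceptor beads, 10 µg/mL apiece, read by AlphaScreen after 30 min at room temperature.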
# SARS PLP yeast: inhibitors of SARS-CoV papain-like protease in yeast | S. cerevisiae expressing SARS-CoV PLpro, growth rescue | AID 485353 | 0.19% of 330,000 active | Potency, µM (top dose mostly 32.9 µM), inactives show at the highest dose activity, positive = growth rescue, actives largely listed as activators; calls by dose curve; also: 0% is about no effect; nearly all actives have a fitted effect of over 55% in size
# AmpC inh detg: blocks E. coli AmpC beta-lactamase in detergent assay; P00811; AmpC hydrolysis of nitrocefin, absorbance 480 nm, 0.01% Triton; 0.041% of 370,000 active; Potency, µM (series often up to 114 µM), for inactives: top-dose activity change, negative = inhibition, usual class: inhibitors;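 also: 0% = no-compound wells and -100% = no-enzyme wells; nearly all actives have a fitted effect of over 25% in size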
#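 AmpC (5.3 nM in the dispensed reagent) in 20 mM phosphate pH 7.0 with 0.01% (detergent screen) or 0.0001% Triton X-100 was preincubated with compounds for 15 min at room temperature. Nitrocefin was then added from an 800 uM solution, and hydrolysis was followed at 480 nm.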
# NS1 inh: influenza NS1 inhibition. Potency, µM (titrated, usually from 46.1 µM), inactives show at the highest dose activity, positive = more growth. 0.4% of 270,000 active; calls by dose curve; also: actives are rising curves; nearly all actives have a fitted effect of over 50% in size
#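 Read-out: OD600 growth recovery of NS1-expressing budding yeast. Cells grown overnight at 30C in -URA glucose medium, washed, resuspended and diluted 1:100 in 2% galactose assay medium, pH 6.0. Same strain lacking NS1 served as positive control.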
# Active calls of the source: *; ? = inconclusive; / = not tested or not shown; [ ] = another dose, or the depositor's remark. In the library only some 0.99% were active in any assay of this set; here they are far more common. Unless noted, calls follow the shape of the dose curve; as a rule, active = well fitted curve in the direction sought with a large enough effect; inconclusive = small, poorly fitted or top-dose-only effect, or another doubt; inactive = no such curve, though single readings can be large; an effect the other way counts as inactive or inconclusive. Potency is read from the fitted curve at half-maximal effect.
SMILES,AmpC no deterg,AMA1-RON2 inh,SARS PLP yeast,AmpC inh detg,NS1 inh
CCn1ncc(Cl)c1C(=O)NC(C)c1ccccc1 (stereo not given),0.355µM*,12.2%,4.4%,2.0%,0.9%
CN1CCN(c2ccc(Cl)cc2NC(=O)c2ccc(S(=O)(=O)N(C)C)cc2)CC1,21.6%,-4.4%,6.8%,0.6%,-0.9%
Cc1ccc(CCNc2ncnc3onc(C)c23)cc1,/,/,/,12.5%,/
COc1ccc(-n2c(SCC(=O)Nc3ccc4c(c3)OCO4)nc3c([nH]c4ccccc43)c2=O)cc1,/,/,/,-4.8%,/
Cc1nn(C(C)C(=O)N2CCN(c3ccc(Cl)cc3)CC2)c(=O)c2cc3occc3n12 (stereo not given),/,/,/,-0.5%,/
Cc1ccccc1C(=O)Nc1cc2c(cc1N1CCCCC1)n(C)c(=O)n2C,/,/,/,4.4%,/
COc1ccc(S(=O)(=O)n2ccc(C(C)Oc3ccc(-c4ccccc4)c(F)c3)n2)cc1 (stereo not given),0.398µM*,0.0%,-1.6%,2.8%,7.1%
C/C(=N/Nc1nc(-c2ccccc2)cc(-c2ccccc2)n1)c1ccc(N)cc1,-22.2%,/,-49.9%,5.4%,7.94µM*
O=c1c2c(-c3ccccc3)csc2ncn1/N=C/c1ccc(O)c([N+](=O)[O-])c1,-22.1%,0.8%,-5.7%,1.1%,/
c1ccc(Nc2ccc(Nc3ccccc3)cc2)cc1,-19.9%,15.8µM*,-6.3%,-0.4%,/
C=CCN(c1ccccc1)S(=O)(=O)c1cccc(C(=O)Nc2nc3ccccc3[nH]2)c1,10µM*,14.2%,1.9%,-12.1%,11.6%
CC(C)CCNC(=O)Cc1ccc(Nc2nc(=S)[nH]c3ccccc23)cc1,15.8µM*,79.6%,-1.6%,3.1%,-9.7%
CCOC(=O)C1=C(c2ccccc2)N=c2s/c(=C\c3ccco3)c(=O)n2C1c1cccs1 (stereo not given),12.6µM*,?,-6.0%,-0.3%,-26.6%
CC(Oc1ccc(-c2ccccc2)c(F)c1)c1ccn(S(=O)(=O)c2ccc(F)cc2)n1 (stereo not given),-20.9%,2.7%,13.3%,-8.0%,-1.9%
COc1ccccc1CNC(=O)C1CCCN(c2nc3ccccc3n3cccc23)C1 (stereo not given),/,/,/,20.2%,/
CCc1ccc(C2C(C#N)=C(N)SC(N)=C2C#N)cc1,8.91µM*,9.9%,-8.1%,-13.2%,14.3%
CC(=O)Nc1cc(=O)c2cccnc2[nH]1,/,14.1µM*,/,/,/
CN1/C(=C\C=C2/SC(=S)N(CC(=O)O)C2=O)C(C)(C)c2ccccc21,-22.0%,20µM*,-0.5%,3.6%,8.5%
COc1ccc(NC(=O)c2oc3ccc(S(=O)(=O)N4CCC5(CC4)OCCO5)cc3c2C)cc1,100.9%,-5.1%,-1.9%,-2.7%,11.2µM*
CC(=O)c1cccc(Nc2ncnc3c2cnn3C)c1,/,/,/,-2.3%,/
O=c1c2c(-c3ccccc3)csc2ncn1/N=C/c1cccc([N+](=O)[O-])c1O,-32.3%,20µM*,-20.6%,0.8%,/
Cc1nnc2c(Nc3cccc(O)c3)nc3ccccc3n12,/,/,/,8.5%,/
O=C1NC(=O)N(CCc2ccc(F)cc2)C(=O)/C1=C\C=C\c1ccccc1,3.55µM*,-7.3%,2.0%,-2.0%,/
CCOC(=O)C1=C(C)N=c2s/c(=C/c3ccccc3)c(=O)n2C1c1ccc(OC)c(OC)c1 (stereo not given),-8.4%,-3.2%,3.3%,1.3%,2.7%
O=C(CCCCCNc1nc(=S)[nH]c2ccccc12)NCCc1ccc(Cl)cc1,20µM*,34.6%,2.9%,-5.1%,2.6%
SMILES,AmpC no deterg,AMA1-RON2 inh,SARS PLP yeast,AmpC inh detg,NS1 inh
O=C(CCCCCNc1nc(=S)[nH]c2ccccc12)NCCc1c[nH]c2ccccc12,-56.9%,45.1%,-2.0%,?,-10.9%
CCOCCc1nn2c(=O)cc(COC(=O)c3ccco3)nc2s1,/,/,/,-2.8%,/
Cc1nc(S(=O)(=O)c2ccc(Cl)cc2)c(NCc2ccccc2)o1,-54.8%,-2.7%,5.4%,56.2µM*,2.5%
CN(C)c1ccc(C(CNC(=O)c2ccc(C#N)cc2)c2c[nH]c3ccccc23)cc1 (stereo not given),-27.0%,14.1µM*,10.3%,-0.8%,28.0%
O=C(CC(=O)c1ccccc1)Nc1cc(C(F)(F)F)ccc1Cl,25.1µM*,-16.4%,21.2%,-3.0%,4.0%
CCOc1ccc(-c2nnc(SCC(=O)NCCC(C)C)nc2-c2ccc(OCC)c(OC)c2)cc1OC,/,/,/,-8.0%,/
C=CCN1C(=O)NC(=O)/C(=C/C=C/c2ccccc2)C1=O,-27.9%,2.7%,-2.3%,5.0%,/
COc1ccc(Cl)cc1C(=O)NCC(c1ccco1)N1CCCC1 (stereo not given),0.159µM*,-9.9%,0.1%,2.9%,0.1%
CN(C)S(=O)(=O)c1ccc(C(=O)Nc2cc(S(=O)(=O)Nc3ccccc3Cl)ccc2N2CCCCC2)cc1,3.16µM*,4.7%,-14.1%,-3.9%,?
Cc1ccc(NC(=S)c2nc3ccccc3s2)cc1,-21.6%,10µM*,-3.5%,-4.5%,-7.8%
Cc1ccc(NC(=O)C(OC(=O)c2ccc(O)cc2)c2ccccc2)cc1Cl (stereo not given),7.08µM*,7.5%,-32.6%,-3.4%,-1.4%
CCC(Sc1nc2ccsc2c(=O)n1CCC(=O)O)C(=O)Nc1ccc(Cl)cc1 (stereo not given),/,-27.9%,/,/,/
COc1ccc(NC(=O)c2cc(-c3ccc(C)c(C)c3O)n[nH]2)cc1Cl,17.8µM*,108.6%,-3.0%,?,1.5%
CC(=O)c1c(C)[nH]c(-c2ccccc2)nc1=S,-18.0%,82.3%,0.4%,11.0%,7.3%
O=C(NCCc1csc(-c2ccc(F)cc2)n1)c1cccs1,/,/,/,14.7%,/
CC(=O)c1c(NC(=O)c2ccccc2)[nH]c(-c2ccccc2)nc1=S,22.4µM*,92.7%,6.9%,?,/
Cc1ccc(NC(=O)C(OC(=O)c2ccc(F)cc2)c2ccccc2)cc1Cl (stereo not given),-19.9%,-7.6%[11.6 µM],-31.5%,-0.7%,0.7%
CCc1ccccc1NC(=O)CNC(=O)CCc1nc2sc3c(c2c(=O)[nH]1)CCCC3,31.6µM*,-18.3%,1.0%,?,/
Cc1ccccc1Nc1c(-c2ccco2)nc2c(C)cccn12,/,/,/,7.5%,/
C=CCN(c1ccccc1)S(=O)(=O)c1cccc(C(=O)Nc2ccncc2)c1,-26.8%,-0.8%,10.8%,-11.4%,/
CS(=O)(=O)O[C@H]1CN2CCC1CC2,/,/,/,/,-4.5%
Brc1ccc(CNc2cc3c(cc2Br)OCCO3)cc1,-8.3%,12.6µM*,-16.5%,9.8%,/
CCC(Sc1nc2ccsc2c(=O)n1Cc1ccc(C(=O)O)cc1)C(=O)Nc1ccc(C)c(Cl)c1 (stereo not given),8.91µM*,-5.7%,0.0%,-0.8%,-19.2%
CCOC(=O)c1cc(S(=O)(=O)NCc2cccc(Cl)c2)[nH]n1,/,/,/,-2.7%,/
Cc1ccc2c(CC(=O)N3CCN(c4cccc(Cl)c4)CC3)coc2c1C,/,/,/,17.1%,/
COc1cccc(NC(CNS(=O)(=O)c2ccc(Cl)cc2)c2ccccc2)c1 (stereo not given),/,/,/,24.8%,/

# Screens as filed in PubChem BioAssay.
